Measurements published in PubChem BioAssay (NCI).
Where “and” joins values, the source holds several entries; their conditions need not be identical. Equal values may be shown once. This is part of a sample that, as a whole, favours compounds with a hit. Of some 83,000 tested, about 20% had one in any assay.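 For each line, cells grew in 96-well plates with the test compound present at a single concentration for 48 hours.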 A number with no mark means an inactive call.

The compounds below were run on BT-549 breast (assay: NCI-60 one-dose screen, 48 h (100 = growth as untreated, 0 = no growth, -100 = all killed)). Conditions: 10 µM unless noted.
Method: Growth inhibition of the BT-549 human tumor cell line is measured as a screen for anti-cancer activity. Cells are grown in 96 well plates and exposed to the test compound for 48 hours. Compounds are tested at a single concentration, which is 10^-5 M for most compounds. The reported endpoint is percent growth (GI% or GIPRCNT), where numbers from 0 - 100% represent growth inhibition, and numbers from -100% - 0 represent cell death. For example, a value of 40 represents 60% growth inhibition. A value of 0 means no net growth occurred over the course of the experiment. A value of -40 indicates 40% of cells at the beginning of the experiment died by the end of the experiment. A value of -100 means all cells are dead at the end of the experiment.
NCI-60 Human Tumor Cell Lines Screen was performed using the standard one-dose NCI protocol, which is described in more detail at https://dtp.cancer.gov/discovery_development/nci-60/default.htm.
Compounds with GIPRCNT values below 10 were considered active. Activity score was based on GIPRCNT using the following formula: […]
Score is 0 for GIPRCNT values of 100 or above, 50 for GIPRCNT values of 0, and 100 for GIPRCNT values of -100.
For CN(C)C(=N)N=C(N)N, the growth was 80.2% and 156%. With CC1(C)OC(=O)C(=Cc2ccc(C#N)cc2)C(=O)O1 the growth was 109% and 103%. In the case of CN(C)CC(CN(C)C)C(O)c1ccccc1 (stereo not given), the growth is reported as 101%. CCOP(=O)(OCC)/C(C#N)=C/c1c(C)[nH]c2ccccc12 showed a growth of 98.3%. Compound Nc1ccc2ccc(NS(=O)(=O)N3CCCCC3)cc2c1 has a growth of 29%. Work on O=c1[nH]nnc2cc(Cl)ccc12 yielded a growth of 110%. CCCCCCC(C)CC1=C(O)c2ccccc2C(=O)C1=O (stereo not given) showed a growth of 49%. In the case of CC(=O)Oc1cc(C(C)C)c(OCCN(C)C)cc1C, the growth is reported as 119% and 100%. With NCCSSC/C=C\CSSCCN the growth was 100%. Work on COCCCNC1=C(C#N)C(=O)NC(c2cccs2)S1 (stereo not given) yielded a growth of 96%. In the case of CCCCOC1NC(=O)NC(=O)C1(F)C(=O)OCC (stereo not given), the growth is reported as 57.3% and 59.5%. CCC(=O)Oc1ccc(OCc2ccccc2)cc1 was tested, and the growth was 73.4%. CCOc1ccc(/C=C\C(=O)O)cc1 was tested, and the growth was 125%. In the case of COc1ccc(C(=O)C(O)c2ccc(OC)cc2)cc1 (stereo not given), the growth is reported as 109% and 98.9%. COc1cc2c(cc1O)C(=O)CCCC2 gave a growth of 78%. CC(C)(C(=O)c1cccnc1)c1cccnc1 was tested, and the growth was 103% and 136%. With NC1=NC(c2ccccc2)N=C(Nc2ccccc2)N1 (stereo not given) the growth was 74.5% and 83.4%. For COc1cc(Cl)ccc1C, the growth was 102%. With N=C(N=C(N)N)N1CCOCC1 the growth was 115% and 103%. For C(=N\OCCc1ccccc1)/c1ccccn1, the growth was 138% and 102%. CC(=O)c1cccc(OC(=O)c2ccccc2)c1 showed a growth of 120%. CSc1nc(N)c(N)c(N)n1 was tested, and the growth was 101%. For Nc1ccc(O)c(C(=O)O)c1, the growth was 76.3% and 111% and 92.6%. CN(C)c1ccc(C(=N)c2ccc(N(C)C)cc2)cc1 was tested, and the growth was 70.1% and 40.6%. Work on COc1cc(NCCCCCNC(C)C)c2ncccc2c1 yielded a growth of 89.1%. Work on Nc1c(Cl)cc2c(c1Br)C(=O)c1ccccc1C2=O yielded a growth of 114%. Compound CC(C)(C)OC(=O)NCCc1ccc(N)cc1 has a growth of 98.1%. For Cc1cc(-c2ccc(N=Nc3c(C)nn(-c4ccc(S(=O)(=O)O)cc4)c3O)c(C)c2)ccc1N=Nc1ccc(O)c(C(=O)O)c1, the growth was 98.5%. CCCCCc1cc[n+](CC(=O)c2ccccc2)cc1 gave a growth of 95.9%. CC(=O)Nc1ccc(OC(C)=O)cc1 was tested, and the growth was 11.9% and 103%. For OCCSc1ccc(Cl)cc1, the growth was 111% and 94.7%. Work on OCc1cccc(F)c1 yielded a growth of 104%. CCOC(=O)c1ccncc1 gave a growth of 109%. C/C=C/C(=O)OCCCCCCCCCCCC showed a growth of 97%. In the case of Cc1onc(-c2c(F)cccc2Cl)c1-c1ncc(-c2ccc(Cl)cc2)o1, the growth is reported as 73.8% and 40.7%. For OCc1ccccc1F, the growth was 82.4%. CC1CC(O)CC(C)(C)C1.CC1CC(O)CC(C)(C)C1.CC1CC(O)CC(C)(C)C1.CC1CC(O)CC(C)(C)C1.[Ti] (stereo not given) showed a growth of 111%. With Cc1ccc(N)cc1S(=O)(=O)O the growth was 97.9%. CC1(C)CC(=O)NC1=O gave a growth of 104%. With O=C1C=CC(n2cc(F)c(=O)[nH]c2=O)O1 (stereo not given) the growth was 43%.
